Inconclusive results are not listed. Active and inactive are the calls of the source. How the source made its calls: active means hit-call score of the fitted dose curve at least 0.9, where 1 is the maximum; inconclusive means response in the unintended direction; inactive means score below 0.9.

The values that follow come from PubChem BioAssay (EPA / NIEHS).

The target of test [1] is human Adenosine A1 Receptor (AdoRA1), ADORA1 (gene 134) (UniProt P30542). Briefly: NVS_GPCR_hAdoRA1: NovaScreen (NVS) G Protein-Coupled Receptor Assay for human Adenosine A1 Receptor (AdoRA1) (AID 2283254). In a few lines: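 Each chemical is first tested twice at 25 uM, actives later in dilution series, against a radioligand bound to human cortex membranes; after 1 h, filter-retained counts are compared with DMSO controls, lower signal indicating displacement.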

Test [2] deals with human Serotonin, 5-Hydroxytryptamine Receptor 7 (5HT7), HTR7 (gene 3363) (UniProt P34969). Briefly: NVS_GPCR_h5HT7: NovaScreen (NVS) G Protein-Coupled Receptor Assay for human Serotonin, 5-Hydroxytryptamine Receptor 7 (5HT7) (AID 2283255).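 Further: hits reduce specific radioligand binding relative to DMSO.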 In a few lines: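 Filter-bound radioactivity counted after 1 h, with loss of specific radioligand binding fitted against DMSO. Membrane protein came from CHO cells expressing human 5HT7. Chemicals were tested first at 25 uM in duplicate, then in concentration series if active.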

For test [3], the target named is human Adenosine A2a Receptor (AdoRA2a), ADORA2A (gene 135) (UniProt P29274). Briefly: NVS_GPCR_hAdoRA2a: NovaScreen (NVS) G Protein-Coupled Receptor Assay for human Adenosine A2a Receptor (AdoRA2a) (AID 2283256). The essentials: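 Compounds screened in duplicate at 25 uM, with actives followed up in concentration series, for displacement of a radioligand from HEK293-derived receptor protein. Bound counts read by filter scintillation at 1.5 hours, DMSO as baseline.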

Test [4] concerns the target human Adrenergic, Alpha 2A Receptor (Adra2A), ADRA2A (gene 150) (UniProt P08913). Briefly: NVS_GPCR_hAdra2A: NovaScreen (NVS) G Protein-Coupled Receptor Assay for human Adrenergic, Alpha 2A Receptor (Adra2A) (AID 2283257). In a few lines:
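Displacement of a specific radioligand from HT29 membrane protein was counted by filter scintillation after 1 h. Compounds were screened in duplicate at 25 uM, and actives were retested in concentration series. Fitting was positive-direction against DMSO.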

For test [5], the target named is human Adrenergic, Beta 1 Receptor (Adrb1), ADRB1 (gene 153) (UniProt P08588). Briefly: NVS_GPCR_hAdrb1: NovaScreen (NVS) G Protein-Coupled Receptor Assay for human Adrenergic, Beta 1 Receptor (Adrb1) (AID 2283258). In a few lines: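 Membranes/protein extracted from human neuroepithelioma cells, radioligand competition binding read by filtration and scintillation 2 h post-dose. Single 25 uM duplicate screen, then concentration-response follow-up; DMSO as negative control.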

Test [6] deals with Beta-2 adrenergic receptor (Homo sapiens) (UniProt P07550). Briefly: NVS_GPCR_hAdrb2: NovaScreen (NVS) G Protein-Coupled Receptor Assay for human Adrenergic, Beta 2 Receptor (Adrb2) (AID 2283261). In a few lines:
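Compounds screened in duplicate at 25 uM, then actives in concentration series. Human beta-2 receptor from CHO material, cell-free; radioligand displacement after 1 h measured by filtration and scintillation against DMSO baseline.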

The target in test [7] is human Adrenergic, Beta 3 Receptor (Adrb3), ADRB3 (gene 155) (UniProt P13945). Briefly: NVS_GPCR_hAdrb3: NovaScreen (NVS) G Protein-Coupled Receptor Assay for human Adrenergic, Beta 3 Receptor (Adrb3) (AID 2283262). In a few lines:
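A cell-free filter binding assay read by scintillation counting, with displacement of a specific radioligand measured after 1 hour. The receptor source was SK-N-MC extracts (cells pretreated with isoproterenol and 8-bromo-cAMP). Compounds were first tested at 25 uM in duplicate and then in concentration series.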

Test [8] addresses Type-1 angiotensin II receptor (Homo sapiens) (UniProt P30556). Briefly: NVS_GPCR_hAT1: NovaScreen (NVS) G Protein-Coupled Receptor Assay for human Angiotensin II receptor type 1 (AT1) (AID 2283263). The essentials:
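Hits from a 25 uM duplicate screen (threshold e.g. 30% inhibition) were run in concentration-response with 50 uM top concentration. Displacement of specific radioligand from KAN-TS membrane preparations measured after 3 h by filter scintillation, DMSO as baseline.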

The target of test [9] is human Dopamine Receptor D4.4 (DRD4.4), DRD4 (gene 1815) (UniProt P21917). Briefly: NVS_GPCR_hDRD4.4: NovaScreen (NVS) G Protein-Coupled Receptor Assay for human Dopamine Receptor D4.4 (DRD4.4) (AID 2283264). In a few lines: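 Filter-binding assay with a tritiated or iodinated ligand, cell-free receptor prepared from CHO, 1 hour. Loss of bound radioactivity versus DMSO; single 25 uM duplicate screen, then concentration-response for actives.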

In test [10] the target is human Endothelin Receptor Type A (ETA), EDNRA (gene 1909) (UniProt P25101). Briefly: NVS_GPCR_hETA: NovaScreen (NVS) G Protein-Coupled Receptor Assay for human Endothelin Receptor Type A (ETA) (AID 2283265). In a few lines: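 Binding of radioligand to membrane protein extracted from SH-SY5Y cells was read by filtration and scintillation after 3 h. Compounds were screened at 25 uM in duplicate, with hits followed up in singleton concentration series to 50 uM.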

Test [11] has as its target human Dopamine Receptor D2 (DRD2), DRD2 (gene 1813) (UniProt P14416). Briefly: NVS_GPCR_hDRD2s: NovaScreen (NVS) G Protein-Coupled Receptor Assay for human Dopamine Receptor D2 (DRD2) (AID 2283266). The essentials: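 Test compound (25 uM, duplicate in the primary screen; concentration series at follow-up) competed with radioligand for human DRD2 in CHO-derived membrane protein. Filter-based scintillation counting was done 1.5 hours after dosing, with loss of signal analysed against DMSO.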

Test [12] addresses human Endothelin Receptor Type B (ETB), EDNRB (gene 1910) (UniProt P24530). Briefly: NVS_GPCR_hETB: NovaScreen (NVS) G Protein-Coupled Receptor Assay for human Endothelin Receptor Type B (ETB) (AID 2283267). The essentials: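 Filter-based scintillation readout of radioligand displacement, 4 h, using membranes from human astrocytoma cells. Actives from a 25 uM duplicate screen were retested in concentration-response (top 50 uM) relative to DMSO baseline.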

The target of test [13] is human Histamine 1 Receptor (H1), HRH1 (gene 3269) (UniProt P35367). Briefly: NVS_GPCR_hH1: NovaScreen (NVS) G Protein-Coupled Receptor Assay for human Histamine 1 Receptor (H1) (AID 2283268). The essentials:
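Filter-based scintillation detection of radioligand binding to human H1, 1 h incubation; chemicals screened in duplicate at 25 uM, then concentration-response; signal loss relative to DMSO taken as activity.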

Test [14] deals with D(1A) dopamine receptor (Homo sapiens) (UniProt P21728). Briefly: NVS_GPCR_hDRD1: NovaScreen (NVS) G Protein-Coupled Receptor Assay for human Dopamine Receptor D1 (DRD1) (AID 2283269). In a few lines:
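Extracted HEK293 DRD1 is incubated 1 h with compound and a tritiated or iodinated radioligand, then filtered and counted. Screening runs 25 uM in duplicate with on-plate positive and negative controls.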

For test [15], the target named is Muscarinic acetylcholine receptor M1 (Homo sapiens) (UniProt P11229). Briefly: NVS_GPCR_hM1: NovaScreen (NVS) G Protein-Coupled Receptor Assay for human Muscarinic, M1 Receptor (AID 2283270). The essentials: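 Actives from a duplicate 25 uM single-point screen were retested in concentration series. Binding measured as displacement of a radioligand from CHO-derived receptor preparation, 1 h incubation, filtration and scintillation counting, analysed as signal loss against DMSO.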

The target in test [16] is Muscarinic acetylcholine receptor M3 (Homo sapiens) (UniProt P20309). Briefly: NVS_GPCR_hM3: NovaScreen (NVS) G Protein-Coupled Receptor Assay for human Muscarinic, M3 Receptor (AID 2283272). The essentials: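 Radioligand displacement binding on human M3 receptor in CHO-derived membranes, 1 h incubation, filter-based scintillation counting. Primary screen in duplicate at 25 uM; actives followed up in concentration series; loss of signal versus DMSO.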

In test [17] the target is human Muscarinic, M4 Receptor, CHRM4 (gene 1132) (UniProt P08173). Briefly: NVS_GPCR_hM4: NovaScreen (NVS) G Protein-Coupled Receptor Assay for human Muscarinic, M4 Receptor (AID 2283274). The essentials:
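Filter-based scintillation counting of radioligand bound to CHO-expressed human M4 preparations after 1 h; loss of signal fitted versus DMSO. Initial duplicate testing at 25 uM, concentration-response follow-up for actives.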

Test [18] concerns the target human Leukotriene B4 Receptor 1 (LTB4-BLT1), LTB4R (gene 1241) (UniProt Q15722). Briefly: NVS_GPCR_hLTB4_BLT1: NovaScreen (NVS) G Protein-Coupled Receptor Assay for human Leukotriene B4 Receptor 1 (LTB4-BLT1) (AID 2283271). In a few lines:
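Cell-free human neutrophil receptor preparation, 1 h exposure, radioligand binding read by filter scintillation counting. Single 25 uM duplicate screen, then concentration series topping at 50 uM; binding loss scored against DMSO baseline.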

For test [19], the target named is human Adrenergic, Alpha 2c Receptor (Adra2C), ADRA2C (gene 152) (UniProt P18825). Briefly: NVS_GPCR_hAdra2C: NovaScreen (NVS) G Protein-Coupled Receptor Assay for human Adrenergic, Alpha 2c Receptor (Adra2C) (AID 2283259). The essentials:
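Screened first in duplicate at 25 uM, with actives then run as concentration series. Membranes from Sf9 cells were exposed for 1 h, and displacement of radioligand was counted after filtration, using DMSO as baseline.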

In test [20] the target is Muscarinic acetylcholine receptor M2 (Homo sapiens) (UniProt P08172). Briefly: NVS_GPCR_hM2: NovaScreen (NVS) G Protein-Coupled Receptor Assay for human Muscarinic, M2 Receptor (AID 2283273). In a few lines: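 Radioligand competition binding, cell-free, receptor from CHO; 1 h incubation; scintillation detection. Primary testing at 25 uM in duplicate.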

Sequence of human Adenosine A2a Receptor (AdoRA2a), ADORA2A (gene 135) (P29274 whole entry, looked up): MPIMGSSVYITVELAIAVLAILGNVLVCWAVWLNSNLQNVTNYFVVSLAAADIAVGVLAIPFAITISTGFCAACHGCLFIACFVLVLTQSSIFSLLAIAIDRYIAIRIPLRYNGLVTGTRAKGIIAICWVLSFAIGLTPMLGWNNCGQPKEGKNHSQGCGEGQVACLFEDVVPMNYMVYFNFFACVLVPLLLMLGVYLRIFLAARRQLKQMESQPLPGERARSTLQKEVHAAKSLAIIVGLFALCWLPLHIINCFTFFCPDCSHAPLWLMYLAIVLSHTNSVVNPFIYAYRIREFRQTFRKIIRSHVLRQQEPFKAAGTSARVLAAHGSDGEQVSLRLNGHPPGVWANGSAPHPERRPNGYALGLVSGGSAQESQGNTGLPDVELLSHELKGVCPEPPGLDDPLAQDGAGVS
Sequence of Muscarinic acetylcholine receptor M3 (Homo sapiens) (P20309 whole entry, looked up): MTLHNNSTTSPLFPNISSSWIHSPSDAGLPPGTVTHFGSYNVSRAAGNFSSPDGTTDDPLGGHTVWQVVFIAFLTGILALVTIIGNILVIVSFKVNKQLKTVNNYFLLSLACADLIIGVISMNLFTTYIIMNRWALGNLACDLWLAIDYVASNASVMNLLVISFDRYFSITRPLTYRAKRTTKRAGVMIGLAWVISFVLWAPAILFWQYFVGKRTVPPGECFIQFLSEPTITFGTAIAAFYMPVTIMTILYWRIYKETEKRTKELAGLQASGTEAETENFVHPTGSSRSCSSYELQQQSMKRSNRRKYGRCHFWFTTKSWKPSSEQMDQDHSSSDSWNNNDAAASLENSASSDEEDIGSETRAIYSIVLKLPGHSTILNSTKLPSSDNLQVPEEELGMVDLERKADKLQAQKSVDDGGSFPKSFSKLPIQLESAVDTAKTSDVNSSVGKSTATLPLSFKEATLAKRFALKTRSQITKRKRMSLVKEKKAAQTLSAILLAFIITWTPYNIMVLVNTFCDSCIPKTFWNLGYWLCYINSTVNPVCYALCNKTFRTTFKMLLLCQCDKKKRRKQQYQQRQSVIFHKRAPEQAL
Sequence of human Endothelin Receptor Type A (ETA), EDNRA (gene 1909) (P25101 whole entry, looked up): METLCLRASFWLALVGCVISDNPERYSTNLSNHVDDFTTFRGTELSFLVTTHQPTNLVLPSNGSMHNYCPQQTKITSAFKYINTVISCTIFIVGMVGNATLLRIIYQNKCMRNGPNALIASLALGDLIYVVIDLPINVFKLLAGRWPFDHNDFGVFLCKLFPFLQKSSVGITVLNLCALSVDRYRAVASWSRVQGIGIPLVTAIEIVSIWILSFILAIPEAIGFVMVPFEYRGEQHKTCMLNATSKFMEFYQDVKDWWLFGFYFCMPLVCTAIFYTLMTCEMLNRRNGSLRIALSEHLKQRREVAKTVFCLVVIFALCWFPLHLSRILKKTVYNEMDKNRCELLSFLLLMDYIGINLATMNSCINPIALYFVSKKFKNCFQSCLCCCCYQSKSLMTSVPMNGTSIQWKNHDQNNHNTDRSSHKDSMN
Sequence of human Serotonin, 5-Hydroxytryptamine Receptor 7 (5HT7), HTR7 (gene 3363) (P34969 whole entry, looked up): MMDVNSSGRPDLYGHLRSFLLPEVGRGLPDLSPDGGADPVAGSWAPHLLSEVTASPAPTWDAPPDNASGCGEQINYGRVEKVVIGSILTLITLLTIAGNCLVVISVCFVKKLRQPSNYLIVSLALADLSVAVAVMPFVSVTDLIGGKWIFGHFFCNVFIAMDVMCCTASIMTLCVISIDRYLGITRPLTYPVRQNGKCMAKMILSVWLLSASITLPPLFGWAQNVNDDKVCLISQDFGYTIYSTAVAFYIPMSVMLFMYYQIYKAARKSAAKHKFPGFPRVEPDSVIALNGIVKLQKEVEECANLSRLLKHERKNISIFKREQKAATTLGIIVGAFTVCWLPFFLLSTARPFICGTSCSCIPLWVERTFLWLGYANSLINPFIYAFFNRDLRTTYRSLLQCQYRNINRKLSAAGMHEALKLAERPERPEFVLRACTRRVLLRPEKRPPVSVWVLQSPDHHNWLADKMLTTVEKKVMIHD
Sequence of Beta-2 adrenergic receptor (Homo sapiens) (P07550 whole entry, looked up): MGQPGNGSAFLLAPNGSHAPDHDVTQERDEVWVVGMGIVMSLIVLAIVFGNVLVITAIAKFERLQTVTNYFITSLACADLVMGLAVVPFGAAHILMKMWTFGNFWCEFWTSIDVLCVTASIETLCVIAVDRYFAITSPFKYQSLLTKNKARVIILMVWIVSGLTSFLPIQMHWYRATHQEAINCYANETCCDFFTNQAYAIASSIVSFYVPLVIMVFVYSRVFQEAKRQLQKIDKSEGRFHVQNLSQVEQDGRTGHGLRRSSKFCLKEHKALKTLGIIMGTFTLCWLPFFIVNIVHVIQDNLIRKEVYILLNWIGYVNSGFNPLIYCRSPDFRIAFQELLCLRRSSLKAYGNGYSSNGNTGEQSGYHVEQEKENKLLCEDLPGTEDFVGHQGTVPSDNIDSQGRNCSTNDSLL
Sequence of human Adenosine A1 Receptor (AdoRA1), ADORA1 (gene 134) (P30542 whole entry, looked up): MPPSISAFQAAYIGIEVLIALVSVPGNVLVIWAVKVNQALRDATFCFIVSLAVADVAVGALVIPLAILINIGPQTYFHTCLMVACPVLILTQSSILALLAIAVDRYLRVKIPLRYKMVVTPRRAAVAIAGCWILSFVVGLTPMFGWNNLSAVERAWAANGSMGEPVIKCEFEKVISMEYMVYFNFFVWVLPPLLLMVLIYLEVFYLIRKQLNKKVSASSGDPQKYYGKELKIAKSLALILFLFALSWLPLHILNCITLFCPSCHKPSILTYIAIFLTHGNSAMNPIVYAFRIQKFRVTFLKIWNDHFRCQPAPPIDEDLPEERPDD
Sequence of D(1A) dopamine receptor (Homo sapiens) (P21728 whole entry, looked up): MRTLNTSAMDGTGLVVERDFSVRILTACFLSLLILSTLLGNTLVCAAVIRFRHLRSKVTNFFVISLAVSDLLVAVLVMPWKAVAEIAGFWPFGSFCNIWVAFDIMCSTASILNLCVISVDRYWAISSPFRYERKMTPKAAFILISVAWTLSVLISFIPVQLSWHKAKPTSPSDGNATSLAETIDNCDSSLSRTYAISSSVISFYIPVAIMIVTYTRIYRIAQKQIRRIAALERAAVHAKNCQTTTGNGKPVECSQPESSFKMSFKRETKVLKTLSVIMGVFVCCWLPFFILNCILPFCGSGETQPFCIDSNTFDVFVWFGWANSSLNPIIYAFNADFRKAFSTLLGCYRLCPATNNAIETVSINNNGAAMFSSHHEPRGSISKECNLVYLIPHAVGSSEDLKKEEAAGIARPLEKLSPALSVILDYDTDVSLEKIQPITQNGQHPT
Sequence of human Endothelin Receptor Type B (ETB), EDNRB (gene 1910) (P24530 whole entry, looked up): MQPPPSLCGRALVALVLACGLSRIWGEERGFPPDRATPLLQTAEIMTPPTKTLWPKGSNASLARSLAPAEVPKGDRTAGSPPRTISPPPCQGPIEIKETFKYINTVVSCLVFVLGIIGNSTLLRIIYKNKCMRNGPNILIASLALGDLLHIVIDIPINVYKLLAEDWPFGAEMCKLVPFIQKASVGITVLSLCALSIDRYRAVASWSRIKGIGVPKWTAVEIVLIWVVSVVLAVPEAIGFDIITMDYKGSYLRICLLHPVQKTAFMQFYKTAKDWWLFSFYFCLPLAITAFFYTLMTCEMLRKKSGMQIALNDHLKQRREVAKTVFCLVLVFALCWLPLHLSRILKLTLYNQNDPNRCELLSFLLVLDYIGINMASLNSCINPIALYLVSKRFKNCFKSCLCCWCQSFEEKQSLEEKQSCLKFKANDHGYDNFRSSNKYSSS
Sequence of human Dopamine Receptor D2 (DRD2), DRD2 (gene 1813) (P14416 whole entry, looked up): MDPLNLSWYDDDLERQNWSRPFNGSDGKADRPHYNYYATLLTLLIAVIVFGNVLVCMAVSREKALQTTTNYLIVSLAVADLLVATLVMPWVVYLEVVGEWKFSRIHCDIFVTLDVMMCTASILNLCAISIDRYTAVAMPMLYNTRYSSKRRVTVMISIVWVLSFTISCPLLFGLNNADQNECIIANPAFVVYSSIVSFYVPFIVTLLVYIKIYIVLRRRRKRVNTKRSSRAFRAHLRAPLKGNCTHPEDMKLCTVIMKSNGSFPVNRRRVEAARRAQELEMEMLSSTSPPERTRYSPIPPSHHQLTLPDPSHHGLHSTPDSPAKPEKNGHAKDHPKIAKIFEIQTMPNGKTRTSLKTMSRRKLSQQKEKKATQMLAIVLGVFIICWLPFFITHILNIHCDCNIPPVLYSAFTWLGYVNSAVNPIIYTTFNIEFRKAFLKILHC
Sequence of human Adrenergic, Beta 1 Receptor (Adrb1), ADRB1 (gene 153) (P08588 whole entry, looked up): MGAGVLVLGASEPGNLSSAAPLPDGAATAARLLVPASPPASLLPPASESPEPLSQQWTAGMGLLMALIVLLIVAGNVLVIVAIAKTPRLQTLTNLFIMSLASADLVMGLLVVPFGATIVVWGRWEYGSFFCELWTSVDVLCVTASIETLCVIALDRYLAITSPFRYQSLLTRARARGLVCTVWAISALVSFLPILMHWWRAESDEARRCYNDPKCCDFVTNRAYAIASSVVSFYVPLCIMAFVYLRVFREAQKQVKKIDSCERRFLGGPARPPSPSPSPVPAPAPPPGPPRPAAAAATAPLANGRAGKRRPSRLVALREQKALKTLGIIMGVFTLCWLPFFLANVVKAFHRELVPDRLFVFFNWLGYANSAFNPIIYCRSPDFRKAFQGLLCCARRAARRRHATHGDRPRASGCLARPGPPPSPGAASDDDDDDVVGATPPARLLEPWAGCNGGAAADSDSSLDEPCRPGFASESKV
Sequence of human Muscarinic, M4 Receptor, CHRM4 (gene 1132) (P08173 whole entry, looked up): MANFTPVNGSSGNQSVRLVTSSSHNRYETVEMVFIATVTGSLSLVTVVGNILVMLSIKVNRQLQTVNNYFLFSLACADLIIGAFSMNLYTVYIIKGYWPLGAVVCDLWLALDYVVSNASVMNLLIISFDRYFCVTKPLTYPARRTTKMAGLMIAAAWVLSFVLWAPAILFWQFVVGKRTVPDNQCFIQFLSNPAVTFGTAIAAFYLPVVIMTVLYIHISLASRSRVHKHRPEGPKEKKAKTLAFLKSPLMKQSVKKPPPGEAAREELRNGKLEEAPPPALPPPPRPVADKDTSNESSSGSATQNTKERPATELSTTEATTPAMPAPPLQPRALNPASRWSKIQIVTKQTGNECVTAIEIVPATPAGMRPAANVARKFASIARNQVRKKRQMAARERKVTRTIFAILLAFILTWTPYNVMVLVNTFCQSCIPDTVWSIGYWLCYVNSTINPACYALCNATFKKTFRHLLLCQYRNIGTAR

Broadly, the AC50 is the concentration at which the activity in the assay is half-maximal. For `CCC[CH2][Sn]([Cl])([CH2]CCC)[CH2]CCC`, the AC50 in test [1] was 25000 nM (active); in [2], 354 nM (active); in test [3], 6460 nM (active); in [4] it was 3650 nM (active); in test [5], 1250 nM (active); in test [6] it was 5470 nM (active). Also, the AC50 in [7] was 9810 nM (active); in test [8], 1780 nM (active); in test [9], 1830 nM (active); in test [10], 695 nM (active); in [11], 525 nM (active); in test [12] it was 15100 nM (active). Besides, the AC50 in [13] was 1420 nM (active); in test [14] it was 445 nM (active); in [15], 1860 nM (active); in test [16], 1440 nM (active); in [17] it was 17600 nM (active).

For `Nc1ccc(N=Nc2ccccc2)cc1`, the outcome in [1] was inactive.

With `Nc1ccc(Cl)cc1N`, in test [3], the AC50 is 2400 nM (active).

`CN(C)C(=O)Nc1ccc(Cl)cc1`: the molecule was classed as inactive in test [6].

Regarding `[O-][Cl+]O`, the molecule was classed as inactive in test [11].

On to `CCCCCOC(=O)c1ccccc1C(=O)OCCCCC`, for which the call in test [5] and in test [16] was inactive.

With `CCCCCCCCCCCCCN1CC(C)OC(C)C1` (stereo unspecified), the call in test [17] was inactive.

For the molecule `Cc1cccc(N)c1N`, the AC50 in test [1] was 8220 nM (active); in test [3] it was 4240 nM (active); in test [14], 12100 nM (active). Also, the result in [6] was inactive.

Regarding `C[C@]12C=CC3=C4CCC(=O)C=C4CC[C@H]3[C@@H]1CC[C@@H]2O`, the molecule was called inactive in [12] and in [18].

`CCC(C)c1ccc(O)cc1` (stereo unspecified): the molecule was classed as inactive in [10].

With `OCCCBr`, in test [12], the molecule was called inactive.

On to `[Cl-].[Cl-].[Hg+2]`, for which the AC50 is 928 nM (active) in [2]; 5190 nM (active) in [3]; 2230 nM (active) in test [4]; 303 nM (active) in [5]; 227 nM (active) in [19]; 925 nM (active) in test [6]. The AC50 in [8] was 10700 nM (active); in test [9] it was 1760 nM (active); in test [10] it was 6760 nM (active); in [11], 354 nM (active); in test [12] it was 19000 nM (active); in [14], 193 nM (active). Further, the AC50 was 1470 nM (active) in [15], 579 nM (active) in test [16], 1480 nM (active) in test [20] and 4130 nM (active) in [17]. In [7], the outcome was inactive.

`N#CC(Br)Br`: the molecule was called inactive in test [11] and in test [12].

Take `CC(C)(O)c1cnn2c(-c3ccc(F)c(-c4c(F)cccc4C#N)c3)cnc2n1`: in [3], the AC50 was 73.8 nM (active).

As to `N#CC(Br)(Br)C(N)=O`, in test [14], the molecule was classed as inactive.

Take `CCN(CC)CCO`: the molecule was classed as inactive in test [2] and in test [17].

For the molecule `CCNS(=O)(=O)C(F)(F)C(F)(F)C(F)(F)C(F)(F)C(F)(F)C(F)(F)C(F)(F)C(F)(F)F`, the AC50 in test [3] was 14500 nM (active).
